Measured values reported in article PMC5540273 (PLoS ONE, 2017).

Each molecule was assayed on CHEK1. Details: concentration: 1 μM, replicates: in singlicate; n = 1.
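Also: KINOMEscan kinase panel screen.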

Row | Structure (SMILES) | %Inh [%]
1 | Nc1nccc2scc(-c3ccc4c(c3)CCN4C(=O)Cc3ccccc3)c12 [GSK2576924] | 0
2 | CCC(=O)c1c(-c2ccccc2)c2cc(Cl)ccc2c(=O)n1Cc1cc(S(C)(=O)=O)n(CC(F)F)n1 | 13
3 | O=c1cc(N2CCOCC2)nc2n(Cc3ccc(F)c(Cl)c3)ccn12 [GSK2297099] | 4
4 | Fc1cccc(CSc2nnc(-c3ccc4c(c3)CCO4)o2)c1 | 0
5 | Cc1cccc(-c2nc(Nc3ccc4c(cnn4C)c3)c3ccccc3n2)n1 [GW876731] | 0
6 | COc1cccc(C2=C(Nc3cccc(C(=O)O)c3)C(=O)NC2=O)c1 [SB-390770] | 0
7 | Nc1ncnc2c1ncn2-c1cccc2ccccc12 [SKF-97184] | 0
8 | Nc1ncnc2c1ncn2-c1ccc(Cl)cc1 [AH2635] | 0
9 | COc1cc2ncn(-c3cc(OCc4ccncc4)c(C(N)=O)s3)c2cc1OC [GSK336313] | 0
10 | Cl.c1ccc(Cn2cnc3cc(Nc4ncnc5ccccc45)ccc32)cc1 [GW272142] | 0
11 | C[C@@H]1CC[C@H](C(=O)NC2CCCCC2)CN1c1cc(-c2ccc3c(N)n[nH]c3c2)nc(N)n1 [GSK2291363] | 0
12 | Nc1n[nH]c2ncc(-c3ccccc3)cc12 [SB-517081] | 12
13 | CN1C(=O)C(Nc2cc(Cl)c(O)c(Cl)c2)=C(c2ccc(Cl)cc2)C1=O [SB-404321] | 0
14 | COc1ccc(-c2cc3c(C)nc(N)nc3n([C@H]3CC[C@H](O)CC3)c2=O)cn1 | 0
15 | COc1cc(Nc2nccc(N3CCC(NC(=O)C4COc5ccccc5O4)C3)n2)cc(OC)c1OC (centres unmarked) [GSK1379761] | 0
16 | CC(C)(C)c1ccc(C(=O)Nc2cn3cc(-c4ccccc4)ccc3n2)cc1 | 4
17 | CN1C(=O)C(Nc2ccccc2)=C(c2ccccc2)C1=O [SB-300079] | 0
18 | CCC(=O)c1c(-c2ccccc2)c2cc(Cl)ccc2c(=O)n1Cc1ccc(C(=O)O)cc1 | 0
19 | CCS(=O)c1ccc(-c2coc3ccc(-c4nnc(C)o4)cc23)cc1 (centres unmarked) | 0

Row | Structure (SMILES) | %Inh [%]
20 | COc1cc(Nc2nccc(N3CCC(NC(=O)C(C)c4ccc(Cl)cc4)C3)n2)cc(OC)c1OC (centres unmarked) [GSK1379757] | 0
21 | COc1cccc(-n2cnc3c(N)ncnc32)c1 [SKF-97416] | 0
22 | OCCCNc1nccc(-c2c(-c3cccc(C(F)(F)F)c3)nn3cc(C(F)(F)F)ccc23)n1 [GW630813] | 0
23 | COc1cc2nccc(Nc3cccc(Oc4ccccc4)c3)c2cc1OC.Cl [GW284543] | 0
24 | CN(C)c1cc(-c2ccc3c(N)n[nH]c3c2)nc(N)n1 [GSK2219329] | 0
25 | Cl.NS(=O)(=O)c1cccc(Nc2cc(-c3ccc(F)cc3)n[nH]2)c1 [GW824645] | 0
26 | Nc1nc(N)c2nc(-c3ccccc3)[nH]c2n1 [SKF-12778] | 0
27 | COc1cc2ncn(-c3cc(OCc4ccc(S(C)(=O)=O)cc4)c(C(N)=O)s3)c2cc1OC [GW869979] | 18
28 | COc1ccc(-c2cc3c(C)nc(N)nc3n([C@H]3CC[C@H](OCCO)CC3)c2=O)cn1 | 0
29 | CCn1c(-c2nonc2N)nc2ccccc21 [SB-693162/GW549034] | 0
30 | COc1cc2ncn(-c3cc(OCCCc4ccccc4)c(C(N)=O)s3)c2cc1OC [GSK205189] | 0
31 | COc1ccc(CNC(=O)NC2CCN(c3ccnc(Nc4ccc(F)cc4)n3)C2)cc1 (centres unmarked) [GSK1379706] | 8
32 | Cc1ccccc1COc1cc(-n2cnc3cc(Cl)ccc32)sc1C(N)=O [GW813349] | 0
33 | Nc1n[nH]c2nnc(-c3ccccc3)c(-c3ccccc3)c12 [GW554060] | 24
34 | Cc1nnc(-c2ccc3ncn(-c4ccc(S(C)=O)cc4)c3c2)o1 (centres unmarked) | 1
35 | CCc1ccc(-c2ccc3c(c2)-c2nn(C)cc2S(=O)(=O)N3C)cc1 | 0
36 | Cc1c(Cn2c(C)nn3c(=O)cc(N4CCO[C@H](C)C4)nc23)cccc1C(F)(F)F [GSK2373690] | 2
37 | CCc1nc(-c2cccc(C)c2)c(-c2ccncc2)s1 | 0

These molecules were tested on CHEK2. Details: concentration: 1 μM, replicates: in singlicate; n = 1.

Row | Structure (SMILES) | %Inh [%]
38 | Nc1nccc2scc(-c3ccc4c(c3)CCN4C(=O)Cc3ccccc3)c12 [GSK2576924] | 0
39 | CCC(=O)c1c(-c2ccccc2)c2cc(Cl)ccc2c(=O)n1Cc1cc(S(C)(=O)=O)n(CC(F)F)n1 | 0
40 | O=c1cc(N2CCOCC2)nc2n(Cc3ccc(F)c(Cl)c3)ccn12 [GSK2297099] | 0
41 | Fc1cccc(CSc2nnc(-c3ccc4c(c3)CCO4)o2)c1 | 3
42 | Cc1cccc(-c2nc(Nc3ccc4c(cnn4C)c3)c3ccccc3n2)n1 [GW876731] | 0
43 | COc1cccc(C2=C(Nc3cccc(C(=O)O)c3)C(=O)NC2=O)c1 [SB-390770] | 0
44 | Nc1ncnc2c1ncn2-c1cccc2ccccc12 [SKF-97184] | 17
45 | Nc1ncnc2c1ncn2-c1ccc(Cl)cc1 [AH2635] | 0
46 | COc1cc2ncn(-c3cc(OCc4ccncc4)c(C(N)=O)s3)c2cc1OC [GSK336313] | 0
47 | Cl.c1ccc(Cn2cnc3cc(Nc4ncnc5ccccc45)ccc32)cc1 [GW272142] | 0
48 | C[C@@H]1CC[C@H](C(=O)NC2CCCCC2)CN1c1cc(-c2ccc3c(N)n[nH]c3c2)nc(N)n1 [GSK2291363] | 22
49 | Nc1n[nH]c2ncc(-c3ccccc3)cc12 [SB-517081] | 0
50 | CN1C(=O)C(Nc2cc(Cl)c(O)c(Cl)c2)=C(c2ccc(Cl)cc2)C1=O [SB-404321] | 0
51 | COc1ccc(-c2cc3c(C)nc(N)nc3n([C@H]3CC[C@H](O)CC3)c2=O)cn1 | 13
52 | COc1cc(Nc2nccc(N3CCC(NC(=O)C4COc5ccccc5O4)C3)n2)cc(OC)c1OC (centres unmarked) [GSK1379761] | 29
53 | CC(C)(C)c1ccc(C(=O)Nc2cn3cc(-c4ccccc4)ccc3n2)cc1 | 0
54 | CN1C(=O)C(Nc2ccccc2)=C(c2ccccc2)C1=O [SB-300079] | 0
55 | CCC(=O)c1c(-c2ccccc2)c2cc(Cl)ccc2c(=O)n1Cc1ccc(C(=O)O)cc1 | 0
56 | CCS(=O)c1ccc(-c2coc3ccc(-c4nnc(C)o4)cc23)cc1 (centres unmarked) | 0

Row | Structure (SMILES) | %Inh [%]
57 | COc1cc(Nc2nccc(N3CCC(NC(=O)C(C)c4ccc(Cl)cc4)C3)n2)cc(OC)c1OC (centres unmarked) [GSK1379757] | 8
58 | COc1cccc(-n2cnc3c(N)ncnc32)c1 [SKF-97416] | 25
59 | OCCCNc1nccc(-c2c(-c3cccc(C(F)(F)F)c3)nn3cc(C(F)(F)F)ccc23)n1 [GW630813] | 1
60 | COc1cc2nccc(Nc3cccc(Oc4ccccc4)c3)c2cc1OC.Cl [GW284543] | 0
61 | CN(C)c1cc(-c2ccc3c(N)n[nH]c3c2)nc(N)n1 [GSK2219329] | 0
62 | Cl.NS(=O)(=O)c1cccc(Nc2cc(-c3ccc(F)cc3)n[nH]2)c1 [GW824645] | 0
63 | Nc1nc(N)c2nc(-c3ccccc3)[nH]c2n1 [SKF-12778] | 0
64 | COc1cc2ncn(-c3cc(OCc4ccc(S(C)(=O)=O)cc4)c(C(N)=O)s3)c2cc1OC [GW869979] | 0
65 | COc1ccc(-c2cc3c(C)nc(N)nc3n([C@H]3CC[C@H](OCCO)CC3)c2=O)cn1 | 12
66 | CCn1c(-c2nonc2N)nc2ccccc21 [SB-693162/GW549034] | 0
67 | COc1cc2ncn(-c3cc(OCCCc4ccccc4)c(C(N)=O)s3)c2cc1OC [GSK205189] | 0
68 | COc1ccc(CNC(=O)NC2CCN(c3ccnc(Nc4ccc(F)cc4)n3)C2)cc1 (centres unmarked) [GSK1379706] | 48
69 | Cc1ccccc1COc1cc(-n2cnc3cc(Cl)ccc32)sc1C(N)=O [GW813349] | 0
70 | Nc1n[nH]c2nnc(-c3ccccc3)c(-c3ccccc3)c12 [GW554060] | 0
71 | Cc1nnc(-c2ccc3ncn(-c4ccc(S(C)=O)cc4)c3c2)o1 (centres unmarked) | 0
72 | CCc1ccc(-c2ccc3c(c2)-c2nn(C)cc2S(=O)(=O)N3C)cc1 | 0
73 | Cc1c(Cn2c(C)nn3c(=O)cc(N4CCO[C@H](C)C4)nc23)cccc1C(F)(F)F [GSK2373690] | 0
74 | CCc1nc(-c2cccc(C)c2)c(-c2ccncc2)s1 | 16
